An excerpt weighted towards active compounds, which were near 12% of everything screened.
SARS PLpro yeast: SARS-CoV PLP inhibition in yeast | S. cerevisiae expressing SARS-CoV PLpro, growth rescue | Potency, µM (doses to about 32.9 µM), usual class: activators | actives 0.19% (n = 330,000) | AID 485353; note: nearly all actives have a fitted effect of over 55% in size
Cycloheximide cs: counter-screen for Shiga toxin inhibitors: cycloheximide protein synthesis inhibition; cell reporter, cycloheximide protein synthesis inhibition counterscreen; max response, %; actives 12% (n = 300,000); in the data active = max response mostly above about 13%, no sharp cut-off; inactive = mostly below about 14%; note: read at 38.3 µM for the half of the compounds with a filed dose
Shiga inhibitor: Shiga toxin inhibition; inhibition, % at 38.7 µM; Vero cells, Shiga toxin protein synthesis inhibition reporter; actives 9.2% (n = 290,000); in the data active = inhibition mostly above about 28%, no sharp cut-off; inactive = mostly below about 43%
NS1 function inh: blocks influenza NS1 protein function; Potency, µM (titrated, usually from 46.1 µM); actives 0.4% (n = 270,000); note: actives are rising curves; nearly all actives have a fitted effect of over 50% in size
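A cell-based growth assay was used: compounds that relieve NS1-induced slow growth of budding yeast raise OD600. Assay medium was yeast nitrogen base with ammonium sulphate and -URA supplement, pH 6.0, with 2% galactose.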
Large screens that a line does not name were inactive. Unless noted, calls come from the whole dose curve.

CCC(Nc1ncnc2ccc(-c3c(C)noc3C)cc12)c1ccccc1 (stereo unspecified)	none (no result: SARS PLpro yeast, NS1 function inh)
Cc1cc(=O)n(CCO)c(O)c1C#N	none
COc1cc(/C=N/N=C2/NC(=O)C(Cc3ccccc3)S2)ccc1O (stereo unspecified)	Cycloheximide cs 33, Shiga inhibitor 99 (no result: NS1 function inh)
O=C(Nc1cc(Br)ccc1O)c1cc(-c2ccc3c(c2)OCO3)on1	Cycloheximide cs 15, Shiga inhibitor 77
CC(=O)NC(c1ccc2ccccc2c1)c1ccc2cccnc2c1O (stereo unspecified)	none
CC(C)NC(=O)c1onc(CSc2ccc(Cl)cc2)c1C(=O)NC(C)C	none
CCOC(=O)C1(Cc2cccc(OC)c2)CCN(C2CCOCC2)CC1	Cycloheximide cs 33, Shiga inhibitor 82
O=C(CN1CCC(NC(=O)c2ccccc2Cl)CC1)NCc1ccco1	none
O=C(NCCC1CC1(Cl)Cl)c1ccc([N+](=O)[O-])cc1 (stereo unspecified)	Cycloheximide cs 25
O=C(O)C[C@H](Cc1ccccc1Cl)C(=O)O	none (no result: SARS PLpro yeast, Cycloheximide cs, Shiga inhibitor)
Cc1ccc(-n2ncc3c(SCc4ccccc4)ncnc32)cc1	Cycloheximide cs 20
Cc1c(NC(=O)CN2CCCC(C)C2)ccc2nsnc12 (stereo unspecified)	none (no result: NS1 function inh)
Nc1ccccc1-n1cccc1	Cycloheximide cs 13
CO[C@H]1C[C@@H]2CC[C@@H](C)[C@@](O)(O2)C(=O)C(=O)N2CCCC[C@H]2C(=O)OC([C@H](C)C[C@@H]2CC[C@@H](O)[C@H](OC)C2)CC(=O)[C@H](C)/C=C(\C)[C@@H](O)[C@@H](OC)C(=O)[C@H](C)C[C@H](C)/C=C/C=C/C=C/1C (stereo partly specified)	none (no result: SARS PLpro yeast, NS1 function inh)
CC(C)N1CCC(=NNC(=O)c2ccc(Br)o2)CC1	Cycloheximide cs 42, Shiga inhibitor 37
CC(C)=CCC/C(C)=C/CNC(=O)C[C@H]1C[C@H](C(=O)N2CCCCC2)[C@@]2(CCc3ccccc3)c3[nH]c4cc(-c5ccco5)ccc4c3CCN2C1=O	none (no result: Cycloheximide cs, Shiga inhibitor, NS1 function inh)
COC(=O)c1ccc(C(=O)Nc2ccc3c(c2)C(=O)NC3=O)cc1	NS1 function inh inconclusive
CN(C)C(=O)O/N=C(\N)COc1ccc(C(C)(C)C)cc1	Cycloheximide cs 30
c1csc(-c2nc(NCC3CCCO3)c3ccccc3n2)c1 (stereo unspecified)	none
CCn1c(=O)cc(SCC(=O)Nc2ccc3c(c2)OCO3)c2ccccc21	Cycloheximide cs 9.9
C=CCn1c(C)nc2c(cnn2-c2ccccc2)c1=O	SARS PLpro yeast inconclusive, Cycloheximide cs 14
COc1ccc(NC(=O)c2cccs2)cc1O	Cycloheximide cs 58, Shiga inhibitor 70
O=C(CSc1nncn1-c1ccccc1F)NC1CC1	none (no result: Cycloheximide cs, Shiga inhibitor, NS1 function inh)
COc1cccc(CNC(=O)c2ccc(C(=O)NCc3cccc(OC)c3)cc2)c1	SARS PLpro yeast inconclusive
O=C(C1CCN(S(=O)(=O)c2cccnc2)CC1)N1CCN(c2ccc(Cl)cc2)CC1	none
Cn1c(=O)oc2cc(S(=O)(=O)Nc3ccc4c(c3)OCO4)ccc21	Cycloheximide cs 13.8
CCc1ccc(-c2cc(C(=O)N/N=C/c3c[nH]c4ccccc34)[nH]n2)cc1	Cycloheximide cs 35.2, Shiga inhibitor 105.7 (no result: NS1 function inh)
COc1cc(/C=N/NC(=O)c2cc(-c3cccn3C)n[nH]2)cc(OC)c1OC	none
CCCCn1nc(C(=O)NNC(=O)c2ccncc2)c2ccccc2c1=O	SARS PLpro yeast inconclusive, Cycloheximide cs 40.2, Shiga inhibitor 20.2
CN(c1ccccc1)S(=O)(=O)c1cc(C(=O)N2CCN(c3ccccn3)CC2)ccc1Cl	none
Cc1ccccc1OCC(=O)Nc1ccccc1CO	Shiga inhibitor 78
Cc1cccc(N(CC(=O)NCCC2=CCCCC2)S(C)(=O)=O)c1C	none
COCCNC(=O)Cc1c(C)c2cc3c(cc2oc1=O)OC(C)(C)CC3	Cycloheximide cs 14
Cc1nc(N)sc1C(=O)Nc1ccccc1	Cycloheximide cs 35, Shiga inhibitor 68
O=C(Oc1cccc(-c2cnc3ccccc3n2)c1)c1ccco1	Cycloheximide cs 45
O=C(/C=C/c1cccc(Cl)c1)NCc1ccccc1	none
CCCC(=O)Nc1ccc(C#Cc2ccccc2)cc1	Cycloheximide cs 51.2, Shiga inhibitor 115.0
CC(C)(C)NC(=O)CN1CCN(C(=O)CCl)CC1	none (no result: NS1 function inh)
CCOc1ccc(Br)cc1S(=O)(=O)Nc1cccc(S(=O)(=O)N(C)C)c1	none
CCOC(=O)Cn1c(=O)sc2ccccc21	none
O=C(Cc1cccs1)N=Nc1c(O)[nH]c2ccc(Br)cc12	none
COc1ccc(NC(=O)Nc2nnc(-c3cccs3)s2)cc1	Cycloheximide cs 25, Shiga inhibitor 61
O=[N+]([O-])c1cc(Cl)cc(/C=N/NC(=S)Nc2ccc(S(=O)(=O)N3CCOCC3)cc2)c1O	none
C/C(=N\NC(=O)COc1ccccc1F)c1cc2ccccc2o1	Cycloheximide cs 48, Shiga inhibitor 126
O=[N+]([O-])c1cc(/C=N/N2CCCCC2)ccc1Cl	Cycloheximide cs 18, Shiga inhibitor 72

Source: PubChem (National Center for Advancing Translational Sciences (NCATS))
